Screens (PubChem)
HSF1 inh = HSF1 inhibition; 300,000 tested, 0.77% active; NIH3T3-HGL HSE-luciferase, MG132-induced, luminescence 8 h; active compounds read low; activity change, negative = inhibition, % at 7.5 µM (by protocol); AID 2098;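 active = more than half of replicate wells show activity change below -50%, luminescence cut by over half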;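 also: luciferase reports HSF-1 transcriptional activity via heat shock element; 0% = median of DMSO wells and -100% = zero luminescence signal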
NOD2-RIPK2 inh = NOD2-RIPK2 protein interaction inhibition; CHO BLA complementation NOD2-RIPK2, CCF4 ratio; O43353; AID 624267; inhibition, % at 4.98 µM; 360,000 tested, 0.38% active; in the data active = inhibition above about 21%;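 also: 0% = vehicle only and 100% = reference blocker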
Target sequence (O43353 whole entry, looked up): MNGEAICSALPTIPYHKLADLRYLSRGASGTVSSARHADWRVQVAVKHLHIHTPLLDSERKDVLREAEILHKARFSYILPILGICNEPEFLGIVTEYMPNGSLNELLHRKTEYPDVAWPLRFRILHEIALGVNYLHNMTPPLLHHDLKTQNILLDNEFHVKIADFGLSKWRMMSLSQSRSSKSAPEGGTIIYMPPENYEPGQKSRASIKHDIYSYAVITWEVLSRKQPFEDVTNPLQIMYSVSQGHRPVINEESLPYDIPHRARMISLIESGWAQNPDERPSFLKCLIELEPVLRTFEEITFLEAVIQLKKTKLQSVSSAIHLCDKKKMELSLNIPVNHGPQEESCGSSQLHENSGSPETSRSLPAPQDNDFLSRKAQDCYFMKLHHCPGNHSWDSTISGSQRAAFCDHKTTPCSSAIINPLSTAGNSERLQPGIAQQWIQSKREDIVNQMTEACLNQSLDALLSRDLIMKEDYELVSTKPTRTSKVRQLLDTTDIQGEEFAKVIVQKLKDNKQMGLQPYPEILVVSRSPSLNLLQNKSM
TLR9-MyD88 block = TLR9-MyD88 interaction inhibition; AID 504734; Q9NR96+Q99836; inhibition, % at 4.98 µM; 340,000 tested, 0.21% active; CHO BLA complementation TLR9-MyD88, CCF4 FRET ratio;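 active = inhibition above the mean over all tested compounds plus 3 SD, cut at about 21% in these data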;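 also: 0% = DMSO only wells and 100% = clavulanate BLA inhibitor control wells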
HSF-1 act = increases HSF-1 driven luciferase reporter signal; activation, % at 9 µM; NIH3T3-HGL HSF-1 luciferase reporter, MG132, 8 h; 100% = twice DMSO control signal; AID 504408; 300,000 tested, 1.7% active;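 active = mean replicate activation of at least 50% with a set share of replicates each reaching 50%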;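 also: 0% = median of the neutral control wells and 100% = twice that signal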
TLR4 MyD88 comp = TLR4-MyD88 interaction inhibition in cells; O00206+Q99836; 200,000 tested, 0.18% active; HeLa CL3-4 TLR4/MyD88 BLA complementation, FRET ratio; inhibition, % at 8.4 µM; in the data active = inhibition above about 25%;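 also: 0% = vehicle and 100% = reference inhibitor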
* = called active by the depositor; u = inconclusive; x = no result shown. The list is not random: actives were taken first. Their share in the collection is about 2.4%.

SMILES	HSF1 inh	NOD2-RIPK2 inh	TLR9-MyD88 block	HSF-1 act	TLR4 MyD88 comp
CCCOc1ccc(C(=O)NNC(=S)NC(=O)c2cccs2)cc1	-55.0*	5.4	1.1	-61.7	x
COc1nc(C)ccc1-c1noc(-c2cccs2)n1	21.5	-13.5	x	61.7*	x
Cc1occc1-c1nnc(SCC(=O)Nc2ccccc2)n1CCc1ccccc1	3.3	-5.3	2.9	15.3	-7.1
Cc1ccc2nc(NC(=O)CSCC(=O)OCC(=O)c3ccc(Br)cc3)sc2c1	-66.3*	1.6	5.8	-73.3	-5.0
CSc1ccccc1C(=O)Nc1nc2ccccc2[nH]1	4.7	-7.8	0.8	9.6	7.1
Cc1ccc(N2CCN(C(=O)C(=O)c3ccc(F)c(F)c3)CC2)cc1	x	-6.1	x	x	x
O=C(NC(=S)N1CCN(c2ccc([N+](=O)[O-])cc2Cl)CC1)c1ccco1	42.9	-2.2	1.9	55.5*	-6.1
Cc1cc(C)c(C(=O)CC(=O)c2cccnc2)c(C)c1	x	-0.3	8.7	x	x
CC1(C)CC(NC(=O)c2ccccc2)CC(C)(C)N1	0.4	0.6	-0.7	0.9	x
O=C(CN1C(=O)c2ccccc2S1(=O)=O)c1cccc(Br)c1	-35.4	-3.5	7.8	-35.9	x
CCOC(=O)[C@]12CCC=C1N(Cc1cccc3ccccc13)C(=O)[C@H](CC(=O)NCCCCc1ccccc1)C2	x	-4.0	x	x	x
COc1ccc(-c2nnc(-c3cccs3)o2)cc1OC	38.7	-7.3	-6.5	59.7*	-8.0
COc1ccc(C(=O)Nc2ccccc2C(=O)N/N=C/c2cccc3ccccc23)cc1	-71.8*	-10.9	3.5	-76.3	-7.4
CO[C@@H]1CN(C)C(=O)c2ccc(NC(=O)C3CCCC3)cc2OC[C@@H](C)N(Cc2ccc(F)cc2)C[C@H]1C	x	0.1	x	x	x
O=c1cc(NCCO)c2ccccc2o1	0.3	1.6	2.3	6.4	-15.1
Cc1ccc(NC(=O)c2snc3c(=O)[nH]cnc23)cc1C	x	x	x	x	-5.9
CN(C(=O)CN1C(=O)NC2(CCc3ccccc32)C1=O)C1CCCCC1 (stereo not drawn)	x	-6.3	x	x	x
CCOC(=O)c1nn(-c2ccc(C)cc2)cc1C(=O)c1ccccc1	38.9	0.6	-8.3	58.5*	-6.7
CC12c3ccccc3C(c3ccccc31)C1C(=O)N(c3cccnc3)C(=O)C12 (stereo not drawn)	-1.2	0.5	-5.7	-12.4	10.7
CCOc1ccc(C(C)=O)cc1COC(=O)CNC(=O)C12CC3CC(CC(C3)C1)C2	x	6.1	-5.1	x	x
C=CCN(C(=O)CSc1nc2ccsc2c(=O)n1Cc1ccc(C(=O)O)cc1)c1ccccc1	x	10.4	1.6	x	x
Cc1ccc2c(CN3CCC(C)CC3)cc(=O)oc2c1C	23.9	-0.6	8.0	54.1*	x
COc1ccc(CCNc2oc(-c3ccccc3OC)nc2C#N)cc1OC	40.6	3.0	1.9	48.2	-15.0
COc1ccc(C(=O)Nn2c(SCC(=O)NC3CCCC3)nc3ccccc3c2=O)cc1	-58.3*	-2.9	2.8	-63.2	-1.0
C(=N\Nc1nc2ccccc2s1)/c1cccs1	14.7	2.1	-18.0	u	8.6
SMILES	HSF1 inh	NOD2-RIPK2 inh	TLR9-MyD88 block	HSF-1 act	TLR4 MyD88 comp
O=C(O)CNC(=O)C1(NC(=O)OCc2ccccc2)CCCC1	x	-3.5	-2.5	x	x
Cc1ccc(C(=O)NC(=S)NCC2CCCO2)cc1 (stereo not drawn)	39.6	13.0	0.2	89.3*	-14.3
Nc1ncnc(Nc2ccc(F)cc2)n1	2.5	-6.8	-6.8	-4.1	7.9
CN(C)c1ccc(-c2nnn(CC(=O)Nc3ccc4c(c3)OCCO4)n2)cc1	-16.8	-4.7	-14.7	-12.3	4.7
CCOC(=O)c1cnc2ccc(C)cc2c1Sc1ccc(F)cc1	38.1	3.3	4.6	60.1*	7.0
COc1ccc2c(=O)c(-c3ccc(C)cc3)c(-c3ccccc3)oc2c1	x	-1.8	7.8	x	x
O=C(CC(=O)c1ccccc1O)c1cccc(F)c1	17.5	-1.8	0.6	39.4	8.0
COc1cccc(/C=N/Nc2nnc(C)n2N)c1O	39.4	6.1	-1.1	67.5*	x
CCOc1ccccc1C=NN=Cc1ccccc1O	-13.6	8.8	7.4	-13.6	x
O=C(Cn1cnc2ccccc21)Nc1ccc2c(c1)OCCCO2	x	-4.9	-14.3	x	x
Cc1ccc(/C=N/NC(=O)c2nnn(-c3nonc3N)c2CN(C)C2CCCCC2)cc1	-92.4*	-11.2	2.7	-94.3	x
Cc1ccc(NC(=O)/C(C#N)=C/c2cccs2)c(C)c1	28.4	-3.3	-6.0	53.4*	13.0
N#CC(=C1CCCC1)c1nc(-c2ccccc2)cs1	47.1	1.8	10.1	85.6*	-7.0
Cc1cccc(-c2cccc(NC(=O)C3CCCN(C(=O)c4ocnc4C)C3)c2)c1 (stereo not drawn)	15.7	-1.0	2.4	41.4	x
CC(=O)/C(=N\Nc1ccccc1Cl)Sc1cccc2cccnc12	130.5	-2.2	-0.8	143.0*	-21.1
N#CC1C(=N)Cc2ccccc2-c2ccccc21 (stereo not drawn)	x	4.7	5.6	x	x
Cc1nonc1OCCNc1ccc([N+](=O)[O-])cc1	-4.9	3.9	4.9	3.9	9.3
Nc1cccc(CCc2ccncc2)c1	1.8	-0.6	-1.8	-5.7	x
COc1ccccc1C(=O)CSc1nnc(-c2ccco2)o1	49.6	-4.1	4.9	68.9*	-1.5
O=C(c1cnn2c(C(F)F)cc(-c3ccccc3)nc12)N1CCN(Cc2ccc3c(c2)OCO3)CC1	3.3	1.0	-0.6	-0.4	x
Cc1cc(N2CCOCC2)ccc1/C=C1\SC(=O)N(C(C)C)C1=O	45.2	5.9	-0.9	78.3*	15.7
CCN(CC)c1cc(C)c(C#N)c2nc3ccccc3n12	-3.3	-4.8	7.3	-9.0	x
CN1CCN(c2ccc(NC(=O)Cc3ccccc3)cc2)CC1	11.0	3.9	4.6	-3.5	19.2
CCOc1ccc2c(c1)[N+](C)(C)C(C)(C)C=C2C	-79.9*	-14.3	x	-83.5	10.7
CCC1Oc2ccc(C)cc2N(Cc2cccc(C)c2)C1=O (stereo not drawn)	8.3	3.7	-28.6	53.6*	-1.8
COc1ccc(NCc2nnc(SCC(=O)Nc3cc(C(F)(F)F)ccc3Cl)o2)cc1	-59.7*	2.4	-10.2	-67.4	3.1
CCCCN(C)C(=O)C1CCC(CNS(=O)(=O)c2ccc3c(c2)CC(C)N3C(=O)C2CC2)CC1 (stereo not drawn)	14.8	3.8	-4.5	60.8*	x
Cc1ccccc1C1CCCN(C(=O)c2cc(COc3c(F)cccc3F)on2)C1 (stereo not drawn)	-0.3	-4.9	-7.0	2.8	-9.7
CC(=O)N[C@@H](Cc1c[nH]c2ccccc12)C(=O)NCc1ccccc1	15.1	-3.6	-10.3	65.4*	x
CN(/C(=N\S(=O)(=O)c1ccccc1)c1ccccc1)c1ccc(O)cc1	11.8	7.1	-2.1	58.6*	-23.7
